# Test results from PubChem BioAssay (NCATS).
# Unmarked numbers belong to inactive results. Inconclusive results are not listed. A call without a number means that no potency is given here. Active and inactive are the calls of the source. Unless noted, calls come from the whole dose curve; as a rule, active = well fitted curve in the direction sought with a large enough effect; inconclusive = small, poorly fitted or top-dose-only effect, or another doubt; inactive = no such curve, though single readings can be large; an effect the other way counts as inactive or inconclusive.
# What was measured:
# [1] = target: Cytochrome P450 3A4 (Homo sapiens) (UniProt P08684); test: qHTS Assay for Activators of Cytochrome P450 3A4 (AID 885); note: nearly all actives have a fitted effect of over 65% in size
# Cytochrome P450 3A4 (Homo sapiens), sequence (P08684 whole entry, looked up): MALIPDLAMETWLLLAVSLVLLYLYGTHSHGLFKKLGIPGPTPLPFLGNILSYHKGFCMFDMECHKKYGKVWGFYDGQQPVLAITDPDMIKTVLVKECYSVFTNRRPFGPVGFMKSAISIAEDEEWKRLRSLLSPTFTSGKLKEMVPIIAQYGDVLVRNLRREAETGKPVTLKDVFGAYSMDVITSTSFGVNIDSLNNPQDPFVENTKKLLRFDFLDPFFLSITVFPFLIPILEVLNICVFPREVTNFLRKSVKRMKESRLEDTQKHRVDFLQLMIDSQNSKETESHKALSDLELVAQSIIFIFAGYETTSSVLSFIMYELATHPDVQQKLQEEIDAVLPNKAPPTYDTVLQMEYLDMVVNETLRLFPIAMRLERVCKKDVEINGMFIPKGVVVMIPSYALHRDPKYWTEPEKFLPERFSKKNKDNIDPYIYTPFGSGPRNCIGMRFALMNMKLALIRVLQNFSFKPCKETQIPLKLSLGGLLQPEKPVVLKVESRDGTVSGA
# Procedure, shortened: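 20nM CYP3A4 + 25uM Luciferin-PPXE (=KM), 200mM KPO4; cpd 10 min RT; NADPH regen, 60 min RT; stop w/ detection buffer, 20 min; luminescence. Normalized to 57 uM ketoconazole.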
# CP269 = test: qHTS profiling for inhibitors of Plasmodium falciparum proliferation (AID 504749); note: nearly all actives have a fitted effect of over 60% in size; note: potency is the fitted concentration of half-maximal effect; conditions: P. falciparum in erythrocytes, SYBR Green DNA, 72 h; series mostly up to 12.8 µM
# Procedure, shortened: (§1)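 Three-day growth assay of blood-stage parasites in erythrocytes (0.3% parasitemia, 2.5% hematocrit) at 37 C, 5% CO2, quantified by SYBR Green DNA staining after overnight detergent lysis.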
# CP335 = test: as above; conditions: P. falciparum in erythrocytes, SYBR Green DNA, 72 h; series mostly up to 12.8 µM
# Procedure, shortened: as §1
# DFO2036 = test: as above; conditions: P. falciparum in erythrocytes, SYBR Green DNA, 72 h; series mostly up to 12.8 µM
# Procedure, shortened: as §1
# P94_40 = test: as above; conditions: P. falciparum in erythrocytes, SYBR Green DNA, 72 h; series mostly up to 12.8 µM
# Procedure, shortened: as §1
# W2 = test: as above; conditions: P. falciparum in erythrocytes, SYBR Green DNA, 72 h; series mostly up to 12.8 µM
# Procedure, shortened: as §1
# [2] = target: Cytochrome P450 2D6 (Homo sapiens) (UniProt P10635); test: qHTS Assay for Inhibitors and Substrates of Cytochrome P450 2D6 (AID 891); note: potency is the fitted concentration of half-maximal effect; nearly all actives have a fitted effect of over 60% in size
# Cytochrome P450 2D6 (Homo sapiens), sequence (P10635 whole entry, looked up): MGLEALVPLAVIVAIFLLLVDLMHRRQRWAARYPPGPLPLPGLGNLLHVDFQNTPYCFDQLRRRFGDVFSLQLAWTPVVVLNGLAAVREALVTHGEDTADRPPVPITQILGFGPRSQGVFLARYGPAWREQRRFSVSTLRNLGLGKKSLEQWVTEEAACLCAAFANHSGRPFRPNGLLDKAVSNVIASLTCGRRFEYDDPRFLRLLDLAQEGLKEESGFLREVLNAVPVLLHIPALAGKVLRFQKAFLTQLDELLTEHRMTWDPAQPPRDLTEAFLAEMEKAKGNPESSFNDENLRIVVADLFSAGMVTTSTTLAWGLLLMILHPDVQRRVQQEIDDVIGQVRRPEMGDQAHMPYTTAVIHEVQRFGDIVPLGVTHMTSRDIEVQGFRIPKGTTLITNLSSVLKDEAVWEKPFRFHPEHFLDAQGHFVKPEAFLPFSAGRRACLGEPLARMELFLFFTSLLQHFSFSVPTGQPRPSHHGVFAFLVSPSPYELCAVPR
# Procedure, shortened: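 Human CYP2D6 (5 nM) with 30 uM Luciferin-ME EGE (at Km) in 100 mM KPO4, compound preincubated 10 min, then NADPH regeneration system for 60 min at room temperature. Luciferin read by luminescence; normalized to 1.43 uM quinidine.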
# [3] = S16 Schwann cell PMP22 intronic element beta-lactamase assay (AID 624044; calls by dose curve; note: nearly all actives have a fitted effect of over 15% in size)
# Procedure, shortened: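 Rat S16 Schwann cells with beta-Lac driven by a PMP22 intronic element, compound-treated 24 h at 37 °C. LiveBLAzer FRET B/G read: 460 nm normalized to potassium clavulanate vs DMSO; 535 nm FRET as viability; concentration-effect curves classified.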
# CP211 = test: qHTS profiling for inhibitors of Plasmodium falciparum proliferation (AID 504749); note: nearly all actives have a fitted effect of over 60% in size; note: potency is the fitted concentration of half-maximal effect; conditions: P. falciparum in erythrocytes, SYBR Green DNA, 72 h; series mostly up to 12.8 µM
# Procedure, shortened: as §1
# CP215 = test: as above; conditions: P. falciparum in erythrocytes, SYBR Green DNA, 72 h; series mostly up to 12.8 µM
# Procedure, shortened: as §1
# CP291 = test: as above; conditions: P. falciparum in erythrocytes, SYBR Green DNA, 72 h; series mostly up to 12.8 µM
# Procedure, shortened: as §1
# CP315 = test: as above; conditions: P. falciparum in erythrocytes, SYBR Green DNA, 72 h; series mostly up to 12.8 µM
# Procedure, shortened: as §1
# DIV30 = test: as above; conditions: P. falciparum in erythrocytes, SYBR Green DNA, 72 h; series mostly up to 12.8 µM
# Procedure, shortened: as §1
# PC26 = test: as above; conditions: P. falciparum in erythrocytes, SYBR Green DNA, 72 h; series mostly up to 12.8 µM
# Procedure, shortened: as §1
# DIV14 = test: as above; conditions: P. falciparum in erythrocytes, SYBR Green DNA, 72 h; series mostly up to 12.8 µM
# Procedure, shortened: as §1
# DIV17 = test: as above; conditions: P. falciparum in erythrocytes, SYBR Green DNA, 72 h; series mostly up to 12.8 µM
# Procedure, shortened: as §1
# GB4 = test: as above; conditions: P. falciparum in erythrocytes, SYBR Green DNA, 72 h; series mostly up to 12.8 µM
# Procedure, shortened: as §1
# [4] = target: Cytochrome P450 2C9 (Homo sapiens) (UniProt P11712); test: qHTS Assay for Inhibitors and Substrates of Cytochrome P450 2C9 (AID 883); note: nearly all actives have a fitted effect of over 60% in size
# Cytochrome P450 2C9 (Homo sapiens), sequence (P11712 whole entry, looked up): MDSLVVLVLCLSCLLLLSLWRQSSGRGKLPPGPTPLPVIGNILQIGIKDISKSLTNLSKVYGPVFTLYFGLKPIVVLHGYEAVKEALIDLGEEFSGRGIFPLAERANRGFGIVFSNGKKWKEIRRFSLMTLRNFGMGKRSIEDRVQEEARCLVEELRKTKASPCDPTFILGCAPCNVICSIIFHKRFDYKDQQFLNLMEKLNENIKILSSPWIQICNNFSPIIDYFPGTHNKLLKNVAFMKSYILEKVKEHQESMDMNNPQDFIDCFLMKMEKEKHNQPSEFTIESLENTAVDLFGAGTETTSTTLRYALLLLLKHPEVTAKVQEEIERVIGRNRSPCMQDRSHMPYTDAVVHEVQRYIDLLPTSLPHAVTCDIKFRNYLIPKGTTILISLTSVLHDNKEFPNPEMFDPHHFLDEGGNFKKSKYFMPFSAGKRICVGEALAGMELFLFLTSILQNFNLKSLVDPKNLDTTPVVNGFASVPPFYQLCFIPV
# Procedure, shortened: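 Turnover of Luciferin-H (100uM, KM) by 10nM human CYP2C9 was measured over 60 min at 37C with NADPH regeneration; inhibitors and some substrates reduce luminescence. Data normalized to sulphaphenazole 57uM.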
# [5] = target: Cytochrome P450 2C19 (Homo sapiens) (UniProt P33261); test: qHTS Assay for Inhibitors and Substrates of Cytochrome P450 2C19 (AID 899); note: nearly all actives have a fitted effect of over 60% in size; note: potency is the fitted concentration of half-maximal effect
# Cytochrome P450 2C19 (Homo sapiens), sequence (P33261 whole entry, looked up): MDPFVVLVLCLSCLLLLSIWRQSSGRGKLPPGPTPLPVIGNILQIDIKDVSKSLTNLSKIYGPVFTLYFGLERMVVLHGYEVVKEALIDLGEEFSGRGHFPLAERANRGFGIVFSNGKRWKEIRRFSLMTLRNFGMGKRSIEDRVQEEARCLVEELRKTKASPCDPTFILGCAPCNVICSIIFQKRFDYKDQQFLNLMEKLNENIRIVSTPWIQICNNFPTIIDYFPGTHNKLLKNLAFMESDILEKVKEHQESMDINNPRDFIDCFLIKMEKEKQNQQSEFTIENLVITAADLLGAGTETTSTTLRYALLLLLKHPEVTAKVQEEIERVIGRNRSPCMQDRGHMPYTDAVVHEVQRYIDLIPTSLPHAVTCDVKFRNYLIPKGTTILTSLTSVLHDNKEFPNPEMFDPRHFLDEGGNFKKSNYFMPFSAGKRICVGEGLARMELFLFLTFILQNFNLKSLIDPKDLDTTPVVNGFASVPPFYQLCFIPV
# Procedure, shortened: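 Reactions contain 5nM enzyme, 10uM Luciferin-H EGE (KM) and 50mM KPO4; compound preincubates 10 min at 37C, NADPH regeneration starts turnover for 60 min. Luminescence after detection reagent gives activity.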
structure (smiles),measurement,setting,value
C/C(=C(/CCO)SSC[C@@H]1CCCO1)N(C=O)Cc1cnc(C)nc1N,Potency,[1],inactive
C[N+]12CCC(CC1)[C@@H](OC(=O)C(O)(c1ccccc1)c1ccccc1)C2,Potency,CP269,inactive
same,Potency,CP335,inactive
same,Potency,DFO2036,inactive
same,Potency,P94_40,inactive
same,Potency,W2,inactive
C[C@H](N[C@@H](C)COc1ccccc1)[C@H](O)c1ccc(O)cc1,Potency,[2],0.316 µM (active)
same,Potency,[3],inactive
same,Potency,CP211,inactive
same,Potency,CP215,inactive
same,Potency,CP269,inactive
same,Potency,CP291,inactive
same,Potency,CP315,inactive
same,Potency,CP335,inactive
same,Potency,DFO2036,inactive
same,Potency,DIV30,inactive
same,Potency,P94_40,inactive
same,Potency,PC26,inactive
same,Potency,W2,4.55 µM (active)
CC(C)(C)NC[C@H](O)COc1cccc2c1CCC(=O)N2,Potency,[3],inactive
same,Potency,CP211,inactive
same,Potency,CP215,inactive
same,Potency,CP269,inactive
same,Potency,CP291,inactive
same,Potency,CP315,inactive
same,Potency,DFO2036,inactive
same,Potency,DIV14,inactive
same,Potency,DIV17,inactive
same,Potency,DIV30,inactive
same,Potency,GB4,inactive
same,Potency,P94_40,inactive
same,Potency,PC26,inactive
same,Potency,W2,inactive
NS(=O)(=O)c1cc2c(cc1Cl)N[C@@H](CC1CCCC1)NS2(=O)=O,Potency,[4],inactive
same,Potency,CP211,inactive
same,Potency,CP215,inactive
same,Potency,CP269,inactive
same,Potency,CP291,inactive
same,Potency,CP315,inactive
same,Potency,CP335,inactive
same,Potency,DFO2036,inactive
same,Potency,DIV14,inactive
same,Potency,DIV17,inactive
same,Potency,DIV30,inactive
same,Potency,GB4,inactive
same,Potency,P94_40,inactive
same,Potency,PC26,inactive
same,Potency,W2,inactive
C=CCN1C(=CCO)[C@H]2C[C@H]3[C@@H]1CC[C@@]31c3ccccc3N3C=C4[C@@H]5N(/C=C/2[C@H]31)c1ccccc1[C@]51CC[C@H]2[C@H]1C[C@@H]4/C(=C/CO)N2CC=C,Potency,[3],inactive
same,Potency,CP211,inactive
same,Potency,CP215,inactive
same,Potency,CP269,inactive
same,Potency,CP291,inactive
same,Potency,CP315,inactive
same,Potency,DIV14,inactive
same,Potency,DIV17,inactive
same,Potency,DIV30,inactive
same,Potency,GB4,inactive
same,Potency,P94_40,inactive
same,Potency,PC26,inactive
same,Potency,W2,inactive
O=C1O[C@H](CN2CCOCC2)CN1/N=C\c1ccc([N+](=O)[O-])o1,Potency,[3],inactive
same,Potency,CP211,inactive
same,Potency,CP215,inactive
same,Potency,CP269,inactive
same,Potency,CP291,inactive
same,Potency,CP315,inactive
same,Potency,CP335,inactive
same,Potency,DIV14,inactive
same,Potency,DIV17,inactive
same,Potency,DIV30,inactive
same,Potency,GB4,inactive
same,Potency,PC26,inactive
CC(=O)[C@@]1(O)CC[C@H]2[C@H]3C[C@@H](C)C4=CC(=O)C=C[C@]4(C)[C@@]3(F)[C@@H](O)C[C@]21C,Potency,[1],inactive
same,Potency,CP211,inactive
same,Potency,CP215,inactive
same,Potency,CP269,inactive
same,Potency,CP291,inactive
same,Potency,CP315,inactive
same,Potency,CP335,inactive
same,Potency,DFO2036,inactive
same,Potency,DIV14,inactive
same,Potency,DIV17,inactive
same,Potency,DIV30,inactive
same,Potency,GB4,inactive
same,Potency,P94_40,inactive
C#C[C@@]1(O)CC[C@@H]2[C@@H]3CCC4=C(CCC(=O)C4)[C@H]3CC[C@]21C,Potency,[5],0.0631 µM (active)
same,Potency,[3],inactive
COc1ccc2c3c([nH]c2c1)[C@@H]1C[C@@H]2[C@@H](C[C@H](O)[C@H](OC)[C@H]2C(=O)O)CN1CC3,Potency,[4],inactive
CS(=O)(=O)c1ccc([C@H](O)[C@H](CO)NC(=O)C(Cl)Cl)cc1,Potency,[3],inactive
same,Potency,DIV14,inactive
same,Potency,DIV17,inactive
same,Potency,DIV30,inactive
same,Potency,PC26,inactive
C=CCSC[C@@H]1Nc2cc(Cl)c(S(N)(=O)=O)cc2S(=O)(=O)N1,Potency,[4],inactive
COc1ccc(C[C@@](C)(N)C(=O)O)cc1OC,Potency,CP211,inactive
same,Potency,CP215,inactive
same,Potency,CP269,inactive
same,Potency,CP291,inactive
same,Potency,CP315,inactive
same,Potency,DIV14,inactive
same,Potency,DIV17,inactive
same,Potency,DIV30,inactive
same,Potency,GB4,inactive
same,Potency,P94_40,inactive
same,Potency,PC26,inactive
same,Potency,W2,inactive
CCC[C@H]1C[C@H](C(=O)N[C@H]([C@@H]2O[C@H](SC)[C@@H](O)[C@H](O)[C@@H]2O)[C@H](C)O)N(C)C1,Potency,[4],inactive
CNC[C@H](O)c1ccc(OC(=O)C(C)(C)C)c(OC(=O)C(C)(C)C)c1,Potency,[3],inactive
same,Potency,CP211,inactive
same,Potency,CP291,inactive
same,Potency,CP335,inactive
same,Potency,DFO2036,inactive
same,Potency,DIV14,inactive
same,Potency,DIV30,inactive
same,Potency,P94_40,inactive
COc1cc(N)c(Cl)cc1C(=O)N[C@H]1CCN(CCCOc2ccc(F)cc2)C[C@H]1OC,outcome,[4],inactive
same,outcome,[5],inactive
same,Potency,[3],inactive
same,Potency,CP215,inactive
same,Potency,CP315,inactive
same,Potency,P94_40,3.16 µM (active)
same,Potency,W2,5.1 µM (active)
O=C(NC[C@@H](O)CO)c1c(I)c(C(=O)NC[C@@H](O)CO)c(I)c(N(CCO)C(=O)CO)c1I,Potency,[3],inactive
same,Potency,CP211,inactive
same,Potency,CP215,inactive
same,Potency,CP269,inactive
same,Potency,CP291,inactive
same,Potency,CP315,inactive
same,Potency,CP335,inactive
same,Potency,DFO2036,inactive
same,Potency,DIV14,inactive
same,Potency,DIV17,inactive
same,Potency,DIV30,inactive
same,Potency,GB4,inactive
same,Potency,PC26,inactive
same,Potency,W2,inactive
CC[C@@H]1OC(=O)[C@H](C)[C@H](O[C@@H]2C[C@](C)(OC)[C@H](O)[C@H](C)O2)[C@H](C)[C@H](O[C@@H]2O[C@@H](C)C[C@@H](N(C)C)[C@@H]2O)[C@](C)(O)C[C@H](C)C(=NOCOCCOC)[C@H](C)[C@H](O)[C@]1(C)O,Potency,[3],inactive
same,Potency,CP291,inactive
same,Potency,CP335,inactive
same,Potency,DIV14,inactive
same,Potency,DIV17,inactive
same,Potency,DIV30,inactive
same,Potency,GB4,inactive
same,Potency,P94_40,inactive
same,Potency,PC26,inactive
C[C@@]12CC[C@H]3[C@@H](CCC4=CC(=O)CC[C@]43C)[C@H]1CC[C@H]2C(=O)CO,Potency,[3],inactive
same,Potency,CP211,inactive
same,Potency,CP215,inactive
same,Potency,CP269,inactive
same,Potency,CP291,inactive
same,Potency,CP315,inactive
same,Potency,CP335,inactive
same,Potency,DFO2036,inactive
same,Potency,DIV17,inactive
same,Potency,DIV30,inactive
same,Potency,GB4,inactive
same,Potency,PC26,inactive
same,Potency,W2,inactive
C=CCOc1ccccc1OC[C@H](O)CNC(C)C,Potency,[4],inactive
same,Potency,[3],inactive
same,Potency,CP211,inactive
same,Potency,CP269,inactive
same,Potency,CP291,inactive
same,Potency,CP335,inactive
same,Potency,DFO2036,inactive
same,Potency,DIV14,inactive
same,Potency,DIV17,inactive
same,Potency,DIV30,inactive
same,Potency,PC26,inactive
same,Potency,W2,1.14 µM (active)
